Values without a mark were called inactive. Activity calls are given as the source filed them. Rule as the data show it: active = fold change mostly below about -2 (no sharp cut-off); inactive = mostly above about -1.8.
assay: TERT promoter activity modulators, primary screen, cell-based, luciferase reporter, human (AID 1259240); conditions: A2780 TERT promoter luciferase reporter, 16 h; at 20 µM, fold versus average of vehicle-only wells

Row | SMILES | fold change | outcome
1 | O=C(CSc1ncnc2ccccc12)N1CCc2ccccc21 | 1.26 | –
2 | CC(=O)N1CCC(N(C(=O)Nc2ccc(F)cc2)C2CCCC2)CC1 | -1.02 | –
3 | CC1CN(C2=NC(=O)/C(=C/c3ccccc3Br)S2)CC(C)O1 (stereo not given) | -1.41 | –
4 | CC1=CSC2=NC(=O)/C(=C\c3coc4ccccc4c3=O)C(=N)N12 | -1.1 | –
5 | CCN(Cc1ccccc1)C(=O)C1CCCN1S(=O)(=O)c1cccc2nsnc12 (stereo not given) | 1.58 | –
6 | CCOC(=O)C1=C(CS(=O)(=O)c2ccc(C)c(C)c2)NC(=O)NC1c1ccc(Cl)cc1 (stereo not given) | 1.11 | –
7 | O=c1oc2cc(O)ccc2cc1-c1nnc(Nc2ccccc2)s1 | – | active
8 | Cc1ccc(-c2cc(C(F)F)n3ncc(C(=O)NCc4cccnc4)c3n2)cc1 | -1.5 | –
9 | CCCCN1C(=O)/C(=c2\sc3nc(-c4cc(OC)c(OC)c(OC)c4)nn3c2=O)c2ccccc21 | -1.17 | –
10 | CCOC(=O)Cn1c(=O)oc2cc(S(=O)(=O)NC3CCN(C(=O)OCC)CC3)ccc21 | 1.58 | –
11 | O=C(c1ccc2c(=O)n3c(nc2c1)CCCCC3)N1CCCCCC1 | 1.21 | –
12 | COc1ccc(OC)c(S(=O)(=O)c2cc3cc(OC)ccc3oc2=O)c1 | -1.77 | –
13 | CC1CCC[C@@H](C)N1C(=O)Cc1ccc(NC2=NC3CS(=O)(=O)CC3S2)cc1 (stereo not given in full) | -1.64 | –
14 | CC1Cc2ccccc2N1S(=O)(=O)c1cccc2cccnc12 (stereo not given) | -2.15 (active) | –
15 | CCOC(=O)c1ccc(-c2c(C(F)(F)F)oc3cc(O)c(CC)cc3c2=O)o1 | -2.58 (active) | –
